IL1B secr inh = blocks inflammasome-driven IL-1 beta release | activity change, % at 57.5 µM | THP-1 LPS/ATP IL-1B secretion, AlphaLISA, 16 h; stronger effect = lower value | actives 4.7% (n = 360,000); in the data active = activity change below about -50%; inconclusive = mostly about -30% to -49%
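THP-1 cells pretreated 1 hr with compounds (up to 57.5 uM final), then stimulated with LPS (250 ng/mL final) plus ATP (1.25 mM final); secreted IL-1B measured by AlphaLISA after 16 hr, decreased signal indicating inhibition.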
DT40 TDP1 no CPT = qHTS for Inhibitors of human tyrosyl-DNA phosphodiesterase 1 (TDP1): qHTS in cells in absence of CPT; actives 15% (n = 420,000); Potency, µM (titrated, usually from 46.2 µM), for the others: at the top dose activity change, negative = growth inhibition, most hits filed as inhibitors; AID 686978, 2013; DT40 Tdp1-/- hTDP1 cells, no CPT, ATP luminescence, 48 h; also: potency is read from the fitted curve at half-maximal effect; nearly all actives have a fitted effect of over 55% in size
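Readout: luminescence from CellTiter-Glo after 30 min in the dark at RT. Cells: DT40 Tdp1-/- with stable hTDP1, 400/well. Exposure: compounds alone, ≥48 hr, 37 °C.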
DT40 TDP1 CPT = DT40-hTDP1 cell growth loss with CPT; AID 686979; Potency, µM (series often up to 46.2 µM), without a hit: top-dose activity change, negative = growth inhibition, most hits filed as inhibitors; chicken DT40 Tdp1-/-;hTDP1 cells + 20 nM CPT, ATP luminescence, 48 h; actives 12% (n = 420,000); also: potency is read from the fitted curve at half-maximal effect; nearly all actives have a fitted effect of over 55% in size
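Chicken DT40 Tdp1-/- cells complemented with human TDP1, 400 cells/well, exposed to compounds plus 20 nM camptothecin for at least 48 h at 37 C; viability read as ATP content by CellTiter-Glo luminescence.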
HT1080 IDH1KD tx = HT-1080 IDH1 knockdown cell toxicity (counter line); HT-1080 IDH1 knockdown viability, ATP luminescence, 48 h; Potency, µM (titrated, usually from 46.1 µM), for inactives: top-dose activity, negative = toxicity, hits mostly cytotoxic; actives 2% (n = 360,000);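 also: potency is read from the fitted curve at half-maximal effect; 0% = DMSO wells and -100% = cell-free medium wells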
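Using the IDH1-knockdown HT-1080 line run in the same batch and compound series as the NT line, viability after 48 h at 37 °C was determined by CellTiter-Glo luminescence and expressed as % activity.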
ELG1 DNA repair = blocks ELG1-dependent DNA repair in HEK293T cells; HEK293T ELG1-luciferase reporter, luminescence, 16 h; DNA damage induced by 5-fluorouridine; Potency, µM (titrated, usually from 46.1 µM), for inactives: top-dose activity change, negative = inhibition, actives largely listed as inhibitors; actives 2.3% (n = 330,000); AID 504467; also: potency is read from the fitted curve at half-maximal effect; nearly all actives have a fitted effect of over 55% in size
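In this reporter screen, reduction of luminescence relative to DMSO vehicle indicated activity. Compounds and 5-fluorouridine were added together to 2,000 cells per well, incubated for 16 hr at 37 °C, then developed with ONE-Glo.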
HT1080NT lethal = kills 2HG-producing HT-1080-NT fibrosarcoma cells; HT-1080-NT fibrosarcoma viability, CellTiter-Glo ATP luminescence, 48 h; Potency, µM (titrated, usually from 46.1 µM), for the others: top-dose activity, negative = less viability, most hits filed as cytotoxic; AID 686970; actives 1.6% (n = 360,000);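 also: NT is the 2HG producing partner of a matched IDH1 knockdown line; potency is read from the fitted curve at half-maximal effect; 0% = DMSO-treated cells and -100% = media-only wells without cells; nearly all actives have a fitted effect of over 55% in size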
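Read-out is CellTiter-Glo luminescence after 10 minutes at room temperature, following 48 hours' compound treatment of HT-1080-NT cells (750 cells/well, RPMI, 5% FBS, 37 degrees C).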
* marks the source's active call; other numbers are inactive results; ? = inconclusive; . = no result shown; [ ] = another dose, or the depositor's remark. This is a sample that favours compounds with a hit; in the whole collection about 19% have one here. Unless noted, calls follow the shape of the dose curve; as a rule, active = well fitted curve in the direction sought with a large enough effect; inconclusive = small, poorly fitted or top-dose-only effect, or another doubt; inactive = no such curve, though single readings can be large; an effect the other way counts as inactive or inconclusive. Unless noted, % is scaled to controls: 0 for no effect and ±100 for the full control effect.

SMILES | IL1B secr inh | DT40 TDP1 no CPT | DT40 TDP1 CPT | HT1080 IDH1KD tx | ELG1 DNA repair | HT1080NT lethal
CCCCNC(=O)C1CCC(Cn2c(=O)c3sccc3n(CC(=O)N3CCCC3)c2=O)CC1 (stereo unspecified) | . | -16.6% | -3.6% | . | . | .
CC(C)(C)NC(=O)N1CCN(c2nc3ccc(Cl)cc3s2)CC1 | -11.8 | 18.4µM* | 23.1µM* | ? | 16.6% | -18.8%
CCc1ccc(NC(=O)C2CCCN(S(=O)(=O)c3ccc4c(c3)oc(=O)n4C)C2)cc1 (stereo unspecified) | . | -26.9% | -18.9% | . | . | .
CCCCS(=O)CC(O)CSc1nc(-c2ccc(OC)cc2)cc(-c2ccccc2)c1C#N (stereo unspecified) | . | -18.9% | ? | . | . | .
COc1ccc(CN2CC(=O)N(c3cc(Cl)ccc3C)C2=S)cc1OC | -22.5 | ? | ? | -0.2% | ? | 7.5%
O=C(CCNS(=O)(=O)c1cccc2nsnc12)Nc1ccc(F)cc1 | . | -14.8% | -4.3% | . | . | .
Cc1ccsc1C(=O)N1CCCC(C(=O)c2cc(F)ccc2F)C1 (stereo unspecified) | 0.0 | 23.1µM* | ? | 10.9% | -8.7% | ?
Cc1nc2ccc(NC(=O)c3cccs3)cc2c(=O)n1Cc1ccc(Cl)cc1 | -92.3* | ? | 18.4µM* | ? | 7.31µM* | 6.31µM*
CC(=O)Nc1ccc(-c2ccnc3c2CC(C)(C(=O)NCc2ccco2)O3)cc1 (stereo unspecified) | 54.8 | 1.16µM* | 1.46µM* | 2.59µM* | . | ?
O=C(C1=C[C@@H](C2CC2)C[C@@H](OCc2ccc(CO)cc2)O1)N1CCN(Cc2ccc3c(c2)OCO3)CC1 | -27.8 | 20.6µM* | ? | -8.5% | ? | 2.4%
Cc1ccc(NC(=O)CSCC(=O)NCCc2ccccc2)c(C)c1 | -7.9 | -18.8% | -3.5% | 6.1% | 10.4% | -6.7%
CC1=C(C(=O)N(C)C)CC(CC(=O)NC2CCCCC2)C(=O)N1Cc1ccc(C(C)(C)C)cc1 (stereo unspecified) | -5.2 | ? | ? | 16.4% | . | -9.5%
O=C(CCC1CCCN(C(=O)c2ccc3cc[nH]c3c2)C1)N1CCN(c2ccccn2)CC1 (stereo unspecified) | 6.1 | ? | 16.4µM* | -7.2% | ? | 4.1%
Cc1ncc([N+](=O)[O-])n1S(=O)(=O)c1ccc2c(c1)OCCO2 | 11.5 | -26.9% | 1.4% | 14.8% | . | 17.8%
COc1cc(C(=O)NCCc2sc(-c3cccc(F)c3)nc2C)cc(OC)c1OC | . | 11.6µM* | 9.2µM* | . | . | .
COCCN(C(=O)COC(=O)CCOc1ccccc1C)c1c(N)n(Cc2ccccc2)c(=O)[nH]c1=O | 6.7 | -5.2% | -10.1% | 2.1% | -2.7% | -0.3%
COC(=O)c1ccccc1NC(=O)CSc1nc2ccsc2c(=O)n1Cc1ccc(C(=O)O)cc1 | 1.0 | -18.6% | -22.4% | 7.7% | . | 13.7%
CC(C)CNc1ncnc2c1ncn2[C@H]1CN(Cc2ccc(-c3ccccc3)cc2)C[C@@H](CO)O1 | -26.8 | 4.11µM* | 5.17µM* | ? | . | 18.4µM*
CC(=O)c1c(C)[nH]c(C(=O)COC(=O)c2c(-c3ccccc3)noc2C)c1C | -6.5 | ? | ? | -1.5% | 20.6µM* | 0.3%
Cc1ccc(NC(=O)CN2C(=O)CCc3cc(S(=O)(=O)N4CCCCC4)ccc32)cc1C | . | 20.6µM* | ? | . | . | .
Cc1cc(NC(=O)c2cc(-c3ccco3)on2)nn1Cc1ccc(Cl)cc1 | 8.0 | 25.9µM* | 20.6µM* | -14.1% | ? | -27.7%
Cc1cc(C)c(NC(=O)c2cccc3c2C(=O)N(C2CCCCC2)C3)c(C)c1 | 0.0 | 16.4µM* | ? | -3.4% | -18.6% | 10.2%
c1ccc2c(c1)COC(CNC1CCCCC1)OC2 | -2.9 | -17.0% | -10.6% | -12.8% | ? | -5.3%
CN(C(=O)CC1C(=O)NCCN1Cc1ccccc1C(F)(F)F)C1CCOCC1 (stereo unspecified) | 2.5 | 20.6µM* | ? | 5.7% | 0.3% | 10.3%
